Test results reported in PubChem BioAssay.
Activity calls are given as the source filed them.

Columns and labels:
[1] = system: PRMT1 (protein arginine N-methyltransferase 1); test: small molecules binding arginine methyltransferase PRMT1 – biochemical, small-molecule microarray, 635 nm fluorescence, primary screen (AID 1088); details: higher = more signal;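 also: binding of Prmt1 protein to compounds spotted on small-molecule microarray slides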
[2] = growth effects on S. cerevisiae YJM789 – YJM789 clinical isolate, OD600, 24 h, basal, primary screen (AID 1089); details: higher = more signal, called active from +8 up or from −8 down;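 also: growth of clinical yeast isolate S. cerevisiae YJM 789 seeded 1000 cells per well; test concentration not given here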
[3] = S. pombe growth modifiers, basal conditions – strain 972, OD600, 24 h, no modulator, primary screen (AID 1090);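 also: basal condition with compound alone and no growth modifier present; test concentration not given here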; details: S. pombe 972 growth, higher = more signal, called active from +8 up or from −8 down
[4] = budding yeast growth modifiers under rapamycin – strain BY4716, OD600, 96 h, primary screen (AID 1091); also: test concentration not given here; details: S. cerevisiae BY4716 + rapamycin, higher = more signal, called active from +8 up or from −8 down
[5] = target: Torsin-1A-interacting protein 2 (Homo sapiens) (UniProt Q8NFQ8); test: small molecules binding lysate-expressed LULL1 – cell lysate, human LULL1 lysate, 635/667 nm fluorescence, primary screen (AID 1092); details: small-molecule microarray, hLULL1 lysate binding, 635 nm fluorescence; higher = more signal;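 also: probe is lysate of COS7 cells overexpressing human LULL1; score merges per-feature 667 nm fluorescence with signal-to-noise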
Sequence of Torsin-1A-interacting protein 2 (Homo sapiens) (Q8NFQ8 whole entry, looked up): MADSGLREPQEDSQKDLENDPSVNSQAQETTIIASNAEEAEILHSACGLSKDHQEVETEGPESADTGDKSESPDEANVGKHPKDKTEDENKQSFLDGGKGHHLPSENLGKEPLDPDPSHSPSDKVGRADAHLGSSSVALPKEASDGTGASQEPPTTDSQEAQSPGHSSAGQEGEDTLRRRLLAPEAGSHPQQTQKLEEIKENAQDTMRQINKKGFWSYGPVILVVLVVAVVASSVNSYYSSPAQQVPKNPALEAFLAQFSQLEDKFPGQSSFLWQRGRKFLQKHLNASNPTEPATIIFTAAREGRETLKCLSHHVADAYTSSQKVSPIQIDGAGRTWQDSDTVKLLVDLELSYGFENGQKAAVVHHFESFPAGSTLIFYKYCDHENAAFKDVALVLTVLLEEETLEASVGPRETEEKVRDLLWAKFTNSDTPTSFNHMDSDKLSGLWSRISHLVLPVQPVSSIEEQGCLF

[6] = optical density change of DRC41 E. coli – strain DRC41, OD650, 24 h, E. coli filamentation project, primary screen (AID 1093);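 also: MC1000 strain lacking acrAB efflux and sulA so SOS filamentation is blocked; test concentration not given here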; details: E. coli DRC41 growth, higher = more signal, called active from +8 up or from −8 down
[7] = probe aLefty2 binding to arrayed compounds – biochemical, biotinylated probe, 635/667 nm fluorescence, primary screen (AID 1094); details: small-molecule microarray, higher = more signal;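 also: score merges spot fluorescence near 667 nm with spot signal-to-noise ratio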
[8] = system: Noggin (protein binding on small-molecule microarray); test: small molecules binding Noggin protein – biochemical, 635/667 nm fluorescence, primary screen (AID 1095); details: 635 nm fluorescence, higher = more signal;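 also: score merges 667 nm feature fluorescence with signal to noise over triplicate slides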
[9] = target: Neurogenic locus notch homolog protein 3 (Homo sapiens) (UniProt Q9UM47); test: small molecules binding NOTCH3 protein – biochemical, 635/667 nm fluorescence, primary screen (AID 1096); details: small-molecule microarray, 635 nm fluorescence, higher = more signal
Sequence of Neurogenic locus notch homolog protein 3 (Homo sapiens) (Q9UM47 whole entry, looked up): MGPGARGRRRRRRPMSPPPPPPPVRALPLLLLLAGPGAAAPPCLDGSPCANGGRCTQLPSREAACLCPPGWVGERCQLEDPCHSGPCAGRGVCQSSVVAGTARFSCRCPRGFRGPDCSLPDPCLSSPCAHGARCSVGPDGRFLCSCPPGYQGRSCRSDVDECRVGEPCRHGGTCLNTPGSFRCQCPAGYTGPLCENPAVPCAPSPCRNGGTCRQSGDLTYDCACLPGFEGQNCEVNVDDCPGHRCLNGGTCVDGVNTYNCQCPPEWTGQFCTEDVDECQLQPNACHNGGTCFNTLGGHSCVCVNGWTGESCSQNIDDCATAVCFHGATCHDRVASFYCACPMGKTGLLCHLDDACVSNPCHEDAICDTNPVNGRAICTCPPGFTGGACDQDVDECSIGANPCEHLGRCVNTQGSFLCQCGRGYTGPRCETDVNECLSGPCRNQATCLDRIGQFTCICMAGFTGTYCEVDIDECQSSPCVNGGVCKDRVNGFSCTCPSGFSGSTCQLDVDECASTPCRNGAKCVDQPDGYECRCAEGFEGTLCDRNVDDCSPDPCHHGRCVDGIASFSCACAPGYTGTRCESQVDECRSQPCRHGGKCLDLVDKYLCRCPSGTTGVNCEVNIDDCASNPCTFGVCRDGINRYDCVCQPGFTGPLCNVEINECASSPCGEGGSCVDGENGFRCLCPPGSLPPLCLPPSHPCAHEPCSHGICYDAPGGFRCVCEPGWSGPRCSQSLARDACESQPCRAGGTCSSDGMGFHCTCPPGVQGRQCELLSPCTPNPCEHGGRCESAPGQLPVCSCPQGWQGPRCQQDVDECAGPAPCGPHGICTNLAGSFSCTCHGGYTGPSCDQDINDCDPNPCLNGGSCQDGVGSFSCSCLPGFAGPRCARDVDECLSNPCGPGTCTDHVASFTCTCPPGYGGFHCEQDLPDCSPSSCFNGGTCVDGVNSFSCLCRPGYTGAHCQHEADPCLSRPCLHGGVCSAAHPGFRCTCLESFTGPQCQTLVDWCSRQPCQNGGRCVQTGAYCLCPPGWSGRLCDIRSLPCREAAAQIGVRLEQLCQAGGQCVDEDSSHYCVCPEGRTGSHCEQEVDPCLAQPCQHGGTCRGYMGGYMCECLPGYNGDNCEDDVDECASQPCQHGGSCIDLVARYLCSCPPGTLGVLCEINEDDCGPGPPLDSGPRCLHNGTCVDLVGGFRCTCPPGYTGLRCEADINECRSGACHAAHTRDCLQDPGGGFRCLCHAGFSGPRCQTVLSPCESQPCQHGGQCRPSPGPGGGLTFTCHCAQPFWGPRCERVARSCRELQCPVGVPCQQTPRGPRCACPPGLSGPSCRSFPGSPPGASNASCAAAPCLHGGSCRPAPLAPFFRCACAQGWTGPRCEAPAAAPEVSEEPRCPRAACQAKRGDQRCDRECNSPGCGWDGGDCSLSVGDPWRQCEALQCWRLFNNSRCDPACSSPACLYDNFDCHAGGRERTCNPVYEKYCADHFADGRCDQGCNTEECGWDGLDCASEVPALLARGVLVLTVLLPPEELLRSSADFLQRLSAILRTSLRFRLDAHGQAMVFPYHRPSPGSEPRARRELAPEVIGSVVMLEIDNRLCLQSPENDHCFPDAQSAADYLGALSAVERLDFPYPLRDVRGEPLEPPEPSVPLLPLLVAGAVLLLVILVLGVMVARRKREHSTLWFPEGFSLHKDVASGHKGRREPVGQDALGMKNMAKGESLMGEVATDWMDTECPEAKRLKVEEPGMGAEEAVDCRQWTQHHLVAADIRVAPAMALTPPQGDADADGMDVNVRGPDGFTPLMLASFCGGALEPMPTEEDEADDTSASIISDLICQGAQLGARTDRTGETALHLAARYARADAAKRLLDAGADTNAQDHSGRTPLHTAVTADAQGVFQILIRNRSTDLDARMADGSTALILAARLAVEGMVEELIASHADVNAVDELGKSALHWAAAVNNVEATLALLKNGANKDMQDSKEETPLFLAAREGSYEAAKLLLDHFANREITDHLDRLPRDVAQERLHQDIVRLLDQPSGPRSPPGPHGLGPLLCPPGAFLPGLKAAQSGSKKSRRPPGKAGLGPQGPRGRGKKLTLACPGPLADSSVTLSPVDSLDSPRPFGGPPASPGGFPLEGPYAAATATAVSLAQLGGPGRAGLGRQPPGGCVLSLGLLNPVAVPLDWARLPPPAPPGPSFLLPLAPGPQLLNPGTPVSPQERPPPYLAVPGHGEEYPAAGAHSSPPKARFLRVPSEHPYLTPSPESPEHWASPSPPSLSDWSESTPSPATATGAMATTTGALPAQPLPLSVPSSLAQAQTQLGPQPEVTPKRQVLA

[10] = probe aEGFR binding to arrayed compounds – biochemical, biotinylated probe, 635/667 nm fluorescence, primary screen (AID 1097); details: small-molecule microarray, higher = more signal;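 also: probe is a biotinylated anti-EGFR antibody binding compounds printed on slides; score combines fluorescence near 667 nm and signal to noise of each spot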
[11] = system: Plasmodium falciparum Sir2 (PF13_0152, Sir2A); test: Plasmodium falciparum Sir2A binding compounds – biochemical, small-molecule microarray, 635 nm fluorescence, primary screen (AID 1098); details: fluorescence 635 nm, higher = more signal;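 also: score merges spot fluorescence intensity with its signal-to-noise ratio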
[12] = probe aDKK1 binding to arrayed compounds – biochemical, biotinylated probe, 635/667 nm fluorescence, primary screen (AID 1099); details: small-molecule microarray, higher = more signal;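 also: score merges 667nm spot fluorescence with signal to noise across triplicate slides; reference of the scale not given here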
[13] = probe aCHRDL2 binding to arrayed compounds – biochemical, biotinylated probe, 635/667 nm fluorescence, primary screen (AID 1100); details: small-molecule microarray, higher = more signal
[14] = change in splice reporter luminescence, either direction, cell-based, HEK293, spliceosome inhibition project, primary screen (AID 1101); details: HEK293 splicing luciferase reporter, 24 h, higher = more signal, called active from +8 up or from −8 down;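 also: HEK293 cells carrying a splicing-competent luciferase reporter gene; test concentration not given here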
[15] = target: Fibroblast growth factor 10 (Homo sapiens) (UniProt O15520); test: compounds binding fibroblast growth factor 10 – biochemical, small-molecule microarray, 635 nm fluorescence, primary screen (AID 1102); details: FGF10 binding, fluorescence 635 nm, higher = more signal
Sequence of Fibroblast growth factor 10 (Homo sapiens) (O15520 whole entry, looked up): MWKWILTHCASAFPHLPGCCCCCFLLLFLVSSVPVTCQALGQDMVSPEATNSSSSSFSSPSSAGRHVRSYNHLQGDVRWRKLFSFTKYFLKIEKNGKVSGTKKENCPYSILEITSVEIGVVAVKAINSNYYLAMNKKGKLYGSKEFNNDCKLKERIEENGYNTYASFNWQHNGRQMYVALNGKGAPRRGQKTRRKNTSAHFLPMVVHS

[16] = system: glycogen synthase kinase-3 (GSK3A per assay name; protocol says GSK3B); test: compounds binding glycogen synthase kinase-3 – biochemical, small-molecule microarray, 635 nm fluorescence, GSK3A, primary screen (AID 1103); details: fluorescence 635 nm, higher = more signal; also: the record names both GSK3A and GSK3B
[17] = target: Epidermal growth factor receptor (Homo sapiens) (UniProt P00533); test: compounds binding epidermal growth factor receptor – biochemical, small-molecule microarray, 635 nm fluorescence, primary screen (AID 1104); details: EGFR binding, higher = more signal;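 also: score merges 667 nm emission intensity with spot signal to noise over triplicate slides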
Sequence of Epidermal growth factor receptor (Homo sapiens) (P00533 whole entry, looked up): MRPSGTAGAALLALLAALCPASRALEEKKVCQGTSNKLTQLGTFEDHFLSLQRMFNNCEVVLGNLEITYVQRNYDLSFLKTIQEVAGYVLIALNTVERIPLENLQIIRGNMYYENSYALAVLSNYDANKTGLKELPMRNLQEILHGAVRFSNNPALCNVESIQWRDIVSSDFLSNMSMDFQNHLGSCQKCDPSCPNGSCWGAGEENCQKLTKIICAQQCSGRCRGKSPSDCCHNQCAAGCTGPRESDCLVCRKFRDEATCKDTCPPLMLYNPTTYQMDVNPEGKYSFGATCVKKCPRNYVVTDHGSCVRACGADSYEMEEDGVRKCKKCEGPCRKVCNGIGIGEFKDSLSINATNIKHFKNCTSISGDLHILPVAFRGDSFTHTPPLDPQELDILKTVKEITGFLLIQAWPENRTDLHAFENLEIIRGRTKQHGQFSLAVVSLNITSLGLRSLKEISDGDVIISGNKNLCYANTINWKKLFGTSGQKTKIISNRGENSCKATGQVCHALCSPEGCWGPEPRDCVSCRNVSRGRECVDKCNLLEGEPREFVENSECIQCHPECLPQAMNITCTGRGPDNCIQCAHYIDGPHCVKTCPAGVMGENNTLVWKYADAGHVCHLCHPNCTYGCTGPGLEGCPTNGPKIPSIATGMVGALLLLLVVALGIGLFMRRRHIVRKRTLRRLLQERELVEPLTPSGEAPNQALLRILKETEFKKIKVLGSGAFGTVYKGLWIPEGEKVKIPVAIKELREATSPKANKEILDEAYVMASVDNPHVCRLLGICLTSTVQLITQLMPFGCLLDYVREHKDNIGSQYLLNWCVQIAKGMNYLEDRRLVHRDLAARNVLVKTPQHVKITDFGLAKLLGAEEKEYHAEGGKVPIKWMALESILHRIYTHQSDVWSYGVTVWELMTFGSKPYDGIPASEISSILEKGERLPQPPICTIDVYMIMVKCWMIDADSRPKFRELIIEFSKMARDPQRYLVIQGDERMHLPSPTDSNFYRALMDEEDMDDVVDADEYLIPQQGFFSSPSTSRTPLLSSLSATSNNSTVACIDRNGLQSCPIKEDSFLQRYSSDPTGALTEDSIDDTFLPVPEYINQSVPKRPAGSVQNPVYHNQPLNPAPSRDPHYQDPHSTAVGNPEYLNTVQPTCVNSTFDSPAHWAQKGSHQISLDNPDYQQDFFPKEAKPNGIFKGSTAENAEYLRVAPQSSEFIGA

[18] = target: Follistatin-related protein 3 (Homo sapiens) (UniProt O95633); test: compounds binding follistatin-related protein 3 – biochemical, small-molecule microarray, 635 nm fluorescence, primary screen (AID 1105); details: FSTL3 binding, higher = more signal;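 also: score merges emission near 667 nm and signal to noise per printed spot across three slides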
Sequence of Follistatin-related protein 3 (Homo sapiens) (O95633 whole entry, looked up): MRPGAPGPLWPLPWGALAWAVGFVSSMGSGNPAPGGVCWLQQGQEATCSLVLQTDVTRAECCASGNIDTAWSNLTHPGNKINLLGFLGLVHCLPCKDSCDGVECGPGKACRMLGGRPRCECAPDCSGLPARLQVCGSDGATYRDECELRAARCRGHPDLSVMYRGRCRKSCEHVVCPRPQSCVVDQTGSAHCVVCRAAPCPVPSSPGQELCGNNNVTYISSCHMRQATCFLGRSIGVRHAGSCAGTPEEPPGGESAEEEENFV

[19] = target: Dickkopf-related protein 1 (Homo sapiens) (UniProt O94907); test: small molecules binding DKK1 protein – biochemical, small-molecule microarray, 635 nm fluorescence scan, primary screen (AID 1106); details: higher = more signal;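 also: score merges emission near 667 nm with signal to noise over three replicate slides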
Sequence of Dickkopf-related protein 1 (Homo sapiens) (O94907 whole entry, looked up): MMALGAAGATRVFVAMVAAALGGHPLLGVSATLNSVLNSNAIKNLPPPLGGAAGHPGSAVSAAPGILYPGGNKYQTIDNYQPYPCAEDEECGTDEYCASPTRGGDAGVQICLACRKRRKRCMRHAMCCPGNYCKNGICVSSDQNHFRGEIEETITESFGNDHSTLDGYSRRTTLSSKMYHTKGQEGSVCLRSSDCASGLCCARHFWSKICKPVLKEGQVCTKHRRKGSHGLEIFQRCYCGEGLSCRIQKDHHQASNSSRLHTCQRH

[20] = system: Inhibin beta A chain (activin A); test: small molecules binding activin A – biochemical, small-molecule microarray, 635 nm fluorescence scan, primary screen (AID 1107); details: INHBA, higher = more signal;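 also: mouse activin A protein probed at 4.33 µg/mL on printed slides; score merges bound-protein fluorescence near 667 nm with spot signal-to-noise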

SMILES	composite z-score [1]	z-score [2]	z-score [3]	z-score [4]	composite z-score [5]	z-score [6]	composite z-score [7]	composite z-score [8]	composite z-score [9]	composite z-score [10]	composite z-score [11]	composite z-score [12]	composite z-score [13]	z-score [14]	composite z-score [15]	composite z-score [16]	composite z-score [17]	composite z-score [18]	composite z-score [19]	composite z-score [20]
COC(=O)[C@@]1(Cc2ccc(OC)cc2)[C@H]2c3cc(C(=O)N(C)C)[nH]c3C[C@H]2CN1C(=O)c1ccccc1	-0.614	0.0372 (inactive)	1.15 (inactive)	0.0745 (inactive)	0.982	0.0515 (inactive)	0.096	-0.337	0.201	-0.0594	1.03	0.416	0.564	0.569 (inactive)	1.12	-0.54	-0.144	-0.273	-0.465	0.0999
O=C(NCC(O)CO)C1N=C(c2ccc(OCCCO)cc2)N(c2ccccc2)O1 (stereo not given)	1.55	-0.375 (inactive)	-0.243 (inactive)	0.13 (inactive)	1.8	0.153 (inactive)	-0.196	1.19	0.882	-0.0531	-0.144	-0.12	-0.104	-1.13 (inactive)	0.897	0.65	0.195	0.799	0.433	-0.899
O=C1O[C@@H](c2ccccc2)[C@@H](c2ccccc2)N2[C@@H](c3ccccc3OCCO)[C@]3(C(=O)Nc4ccc(C#CCCO)cc43)[C@@H](C(=O)NC[C@H](O)c3ccccc3)[C@H]12	1.54	2.3 (inactive)	-1.71 (inactive)	4.29 (inactive)	3.29	0.535 (inactive)	1.07	1.37	0.944	0.506	1.69	1.93	1.51	-0.393 (inactive)	0.428	-0.0642	0.249	1.35	0.172	1.41
Cc1ccc(C(C)CC(O)C2C=CC3C(=O)N(C)C(=O)C3N2Nc2ccccc2)o1 (stereo not given)	1.55	0.121 (inactive)	0.388 (inactive)	0.651 (inactive)	0.788	-1.47 (inactive)	0.0997	0.555	1.07	-0.0167	0.84	0.169	0.778	1.27 (inactive)	1.19	1.25	1	1.39	0.593	0.989
CCOC(=O)C[C@H]1[C@H](OC(=O)c2ccccc2-c2ccccc2)[C@@H](NC(=O)c2ccc3ccccc3c2)c2cc(OCCCO)ccc2N1C(=O)Cc1ccc(OC)cc1	-0.793	-0.97 (inactive)	-0.446 (inactive)	-0.248 (inactive)	0.276	-0.904 (inactive)	-0.281	-0.206	-0.626	0.0004	-0.332	0.29	0.58	-0.897 (inactive)	0.125	-0.914	-0.201	-0.517	0.225	0.892
COc1ccc(C#Cc2ccc3c(c2)[C@]2(C(=O)N3)[C@H](C(=O)O)[C@H]3C(=O)O[C@H](c4ccccc4)[C@H](c4ccccc4)N3[C@@H]2c2ccccc2OCCO)cc1	1.54	1.79 (inactive)	0.549 (inactive)	0.705 (inactive)	2.2	0.969 (inactive)	-0.321	0.597	1.04	0.0458	1.54	-0.161	-0.126	-2.14 (inactive)	1.16	1.31	0.481	0.509	0.301	-0.658
COCCOC(=O)N1C(=O)[C@@]2(c3cc(C#CCC(C(=O)OC)C(=O)OC)ccc31)[C@H](C(N)=O)[C@H]1C(=O)O[C@H](c3ccccc3)[C@H](c3ccccc3)N1[C@@H]2c1ccc(O)cc1	1.54	2.77 (inactive)	2.65 (inactive)	7.43 (inactive)	2.58	0.819 (inactive)	0.126	1.12	1.07	0.0254	1.09	0.235	0.283	-1.59 (inactive)	1.42	0.863	0.69	1	0.938	0.187
COCCOC(=O)N1C(=O)[C@@]2(c3cc(C#Cc4ccc(OC)cc4)ccc31)[C@H](c1ccc(OCCO)cc1)N1[C@H](c3ccccc3)[C@H](c3ccccc3)OC(=O)[C@H]1[C@@H]2C(=O)NC[C@H](O)c1ccccc1	1.5	3.3 (inactive)	2.29 (inactive)	7.99 (inactive)	2.31	0.0136 (inactive)	0.3	0.729	1.1	0.259	1.38	0.92	0.537	-0.279 (inactive)	1.16	1.27	0.696	0.475	0.473	0.961
COCCCNC(=O)[C@@]1(CCS(=O)(=O)c2ccccc2)COC(c2ccc(OCCCO)cc2)=N1	1.36	0.134 (inactive)	-0.0454 (inactive)	-0.403 (inactive)	3.67	1.52 (inactive)	0.472	0.878	0.56	0.195	1.37	1.56	1.47	0.0749 (inactive)	0.946	0.878	-0.318	-0.0346	-0.0211	0.952
C[C@@H]1NC(=O)C([C@@H](C)OCc2ccccc2)NC(=O)[C@@]23C(=O)N[C@@H](Cc4ccccc4)C2[C@H](C)[C@@]2(C)O[C@H]2C3/C=C/C/C=C\CNC1=O (stereo not given in full)	-0.448	0.35 (inactive)	-0.258 (inactive)	0.186 (inactive)	-0.327	-1.07 (inactive)	-0.205	-0.0322	0.177	-0.109	1.58	-0.76	-0.751	0.531 (inactive)	0.224	-0.297	-0.506	0.11	0.382	1.44
